Results from PubChem BioAssay.
Values without a mark were called inactive. The source made the active and inactive calls. Unless noted, how the calls were made is not given here.

Test system: not listed separately
Assay: HepG2 cytotoxicity, primary screen, cytotoxicity control for P. falciparum antimalarial project, cell-based, ATP luminescence (AID 2303;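 active means inhibition above 50%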;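 further: 0% = DMSO wells and 100% = digitonin-killed cells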)
Conditions: HepG2 viability, 24-48 h, at 10 µM, active compounds read high

| Compound | inhibition |
| --- | --- |
| CS(=O)(=O)c1cc2c(Nc3ccc(N4CCOCC4)cc3)c(C(N)=O)cnc2cc1Br | -18% |
| Cc1ccc(Cn2ncc(N3CCC(N)CC3)c(Cl)c2=O)cc1NC(=O)Nc1ccc(-c2ccccc2)cc1 | 29% |
| COc1ccc(C=C2SC(=O)NC2=Nc2ccccc2)c(OC)c1 | 51% (active) |
| Cc1nnsc1C(=O)Nc1ccc(-c2ccc(-c3nc4ccccc4[nH]3)s2)cc1 | 49% |
| C=CCc1cc(Br)ccc1OCCCON1C(N)=NC(N)=NC1(C)C | 61% (active) |
| CCOc1c(OC)ccc2c1CCN(CCN1CCC(CNC(=O)c3ccc(-c4ccc(C(F)(F)F)cc4)cc3)CC1)C2 | 54% (active) |
| C(=N\Nc1nccc2sc(-c3cccnc3)cc12)/c1ccncc1 | 65% (active) |
| O=C(C=Cc1ccc(Cl)c(Cl)c1)NCCCCCN1CCCC(CCCNS(=O)(=O)c2ccc(Br)cc2)C1 (configuration not stated) | 43% |
| COc1cc(OCCCN(C)Cc2ccc(OC)c(OC)c2)ccc1NC(=O)c1cccc2c(=O)c3cccc(F)c3[nH]c12 | 10% |
| Cc1ccc(NC(=O)NC2CCN(CCCCCNC(=O)[C@@H]3C[C@H]3c3ccc(Cl)c(Cl)c3)CC2)cc1 | 35% |
| CN(C)S(=O)(=O)c1cc(-c2ccc3nccc(-c4cccc(S(N)(=O)=O)c4)c3c2)cnc1N | 35% |
| O=S(=O)(c1cc(Cl)ccc1Cl)N1CCCCC(c2ccc(C(F)(F)F)cc2)=N1 | 15% |
| Oc1cccc(-c2nc(-c3ccccc3)c(-c3ccc(Oc4ccc(-c5[nH]c(-c6cccc(O)c6)nc5-c5ccccc5)cc4)cc3)[nH]2)c1 | 6% |

Target: L-lactate dehydrogenase (Plasmodium falciparum (isolate CDC / Honduras)) (UniProt Q27743)
Assay: PfLDH activity inhibition – cell lysate, 3D7 strain, counter-screen for P. falciparum growth inhibition project (AID 2304);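 further: 0% = vehicle and 100% = reference inhibitor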
Conditions: P. falciparum 3D7 crude extract, LDH APAD/NBT absorbance; at 2 µM; active compounds read high

L-lactate dehydrogenase (Plasmodium falciparum (isolate CDC / Honduras)), sequence (Q27743 whole entry, looked up): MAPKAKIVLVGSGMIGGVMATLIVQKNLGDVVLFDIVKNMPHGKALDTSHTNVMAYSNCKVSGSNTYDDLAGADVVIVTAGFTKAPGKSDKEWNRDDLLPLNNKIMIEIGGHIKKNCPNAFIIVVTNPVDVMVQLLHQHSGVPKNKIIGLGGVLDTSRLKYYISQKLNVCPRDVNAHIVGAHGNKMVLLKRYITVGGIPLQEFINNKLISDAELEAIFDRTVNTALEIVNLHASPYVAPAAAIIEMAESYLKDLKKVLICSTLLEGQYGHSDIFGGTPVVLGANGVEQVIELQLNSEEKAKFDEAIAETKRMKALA

| Compound | inhibition [%] |
| --- | --- |
| COc1cc(NC(=O)c2sc(-c3ccc(Cl)cc3)cc2NC(=O)c2cccc(N(C)C)c2)ccc1OCCN1CCCC1 | -3 |
| O=C(Nc1ccc(F)c([N+](=O)[O-])c1)Nc1cc(C(F)(F)F)ccc1Cl | 0 |
| COc1cc(CN2CCC(C(=O)Nc3ccc(-c4cccc(C)c4)cc3)CC2)ccc1O | 3 |
| CN1CCN(c2ccnc3ccc(NC(=O)N(C)c4ccc(Cl)c(Cl)c4)cc23)CC1 | -3 |
| CCCCc1ccc(C(=O)Nc2ccc3nc(N4CCN(C)CC4)cc(C)c3c2)cc1 | -6 |
| Cc1cc2nc(/N=C(\N)NC(=O)NC3CCCCC3)nc(C)c2cc1C | 2 |
| CC(C)N1CCN(C(CN2CCN(CCCOc3ccc(-c4ccccc4)cc3)CC2)c2ccc(F)cc2)CC1 (configuration not stated) | -2 |
| COc1cc2nc(N(C)C)nc(Nc3ccc(OCc4ccccc4)cc3)c2cc1OC | -8 |
| COc1ccccc1-c1cc(C(=O)N2CCN(S(=O)(=O)c3ccc(C)cc3)CC2)[nH]n1 | -4 |
| Cc1noc(C)c1-c1cccc(CNCc2cccc(-c3ccc(-c4nc5ccccc5[nH]4)s3)c2)c1 | -1 |
| CNC(=O)NC1=NC(C)(C)N(OCc2ccc(Cl)c(Cl)c2)C(NC(=O)NC)=N1 | -2 |
| CSC1=NC2(CC(c3cccc(C)c3)c3cc(Cl)c(O)cc3O2)CC(C)(C)N1 (configuration not stated) | 4 |
| Cc1ccc(F)c(OC2CCN(c3ccc(C(=O)NC4CC4)cn3)CC2)c1 | -2 |
| Nc1cccc(CNCc2cccc(-c3ccc(-c4nc5ccc(C(F)(F)F)cc5[nH]4)cc3)c2)c1 | 1 |
| CCCCCCCCn1ccc(=N)cc1 | -5 |
| CC(C)N1CCCN(C(=O)C2CCN(c3ccc(C(=O)N4CCCC4)cn3)CC2)CC1 | 1 |
| COc1ccc2nc(C)cc(Nc3ccc(Oc4ccc5ccccc5c4)c(Cl)c3)c2c1 | 3 |
| CCOc1ccc2c(NN=Cc3cccc(Cl)c3)cc(C)nc2c1 | -2 |
| Nc1nc(N)c2cc(Sc3ccc4ccccc4c3)ccc2n1 | 0 |
| COC(=O)c1ccc2nc(-c3ccc(/C=C/C(=O)NC4CCN(Cc5ccccc5)CC4)cc3)[nH]c2c1 | -5 |
| O=C(NC1CC1)c1cnc(N2CCC(OCc3ccccc3)CC2)c(Cl)c1 | -2 |
| C[C@@H](COc1ccc(-c2ccccc2)cc1)CON1C(N)=NC(N)=NC1(C)C | 3 |
| Cc1ccc2nc(Nc3ccc(Nc4nc5ccc(C)cc5[nH]4)c(C)c3)[nH]c2c1 | 6 |
| Cc1cc(N2CCOCC2)nc2ccc(NC(=O)c3cccc([N+](=O)[O-])c3)cc12 | 0 |
